# Compound activity from PubChem BioAssay.
# 3CLpro inhibitor: SARS-CoV 3CLpro protease inhibition; P0C6X7; recombinant SARS-CoV 3CLpro, quenched FRET peptide cleavage; 0.14% of 290,000 active; AID 1706; inhibition, % at 6 µM; in the data active = inhibition above about 12%
# GDH-TPI inh: counter-screen for M. tuberculosis FBA inhibitors: GDH-TPI coupled enzymes. GDH-TPI coupled enzyme counterscreen, NADH absorbance. inhibition, % at 4.8 µM. 1.2% of 360,000 active. AID 588335;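 note: 0% = DMSO wells and 100% = wells lacking the enzyme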
# CCHF vOTU inh: blocks the CCHF virus ovarian tumor domain protease | CCHFV vOTU protease, Pep-AMC fluorescence | inhibition, % at 11.5 µM | 0.55% of 370,000 active | AID 651958; note: 0% = vehicle wells with enzyme and 100% = no enzyme wells
# Mtb FBA inh: inhibitors of M. tuberculosis fructose-bisphosphate aldolase. P9WQA3. purified M. tuberculosis FBA, fluorescence read-out. 2.3% of 360,000 active. AID 588726. inhibition, % at 1 µM; in the data active = inhibition above about 27%;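 note: 0% = vehicle and 100% = reference inhibitor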
# Target sequence (P9WQA3 whole entry, looked up): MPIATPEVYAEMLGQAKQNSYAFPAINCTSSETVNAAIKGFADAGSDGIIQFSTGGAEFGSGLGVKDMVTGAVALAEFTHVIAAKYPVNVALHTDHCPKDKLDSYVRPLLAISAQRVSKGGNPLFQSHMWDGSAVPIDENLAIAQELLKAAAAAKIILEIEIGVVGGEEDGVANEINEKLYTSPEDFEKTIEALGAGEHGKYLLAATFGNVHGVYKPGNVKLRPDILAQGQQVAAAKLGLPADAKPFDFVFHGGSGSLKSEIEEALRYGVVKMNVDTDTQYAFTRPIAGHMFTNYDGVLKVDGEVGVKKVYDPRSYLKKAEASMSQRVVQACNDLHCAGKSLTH
# VHR inh abs: DUSP3 (human) phosphatase inhibition; P51452; recombinant VHR phosphatase, pNPP absorbance; inhibition, % at 13.3 µM; 0.52% of 290,000 active; in the data active = inhibition above about 50%
# Target sequence (P51452 whole entry, looked up): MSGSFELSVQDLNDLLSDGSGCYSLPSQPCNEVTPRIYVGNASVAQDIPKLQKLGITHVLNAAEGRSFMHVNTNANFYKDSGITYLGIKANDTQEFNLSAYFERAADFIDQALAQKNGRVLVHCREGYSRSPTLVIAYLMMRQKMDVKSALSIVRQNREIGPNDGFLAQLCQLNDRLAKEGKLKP
# RecA splice inh: blocks M. tuberculosis RecA intein splicing | P9WHJ3 | cell-free RecA intein splicing, fluorescence | inhibition, % (test concentration not listed) | 0.75% of 290,000 active; in the data active = inhibition above about 30%;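 note: 0% = vehicle wells and 100% = reference inhibitor control wells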
# * hit, by the source's call; i = inactive; / = no result shown; + = active, no number. Sampled rows, rich in hits. Any-hit rate of the full collection: about 4.7%. Cut-off read from the data, not from the text of the source, unless noted: active = inhibition above about 30%; inactive = the rest.
SMILES,3CLpro inhibitor,GDH-TPI inh,CCHF vOTU inh,Mtb FBA inh,VHR inh abs,RecA splice inh
CCCC(=Nc1ccccc1)C1=C(O)C(C(=O)OC)C(C)(C)CC1=O (stereo unspecified),-2.9,-4.1,-11.7,2.2,-14.1,0.7
CC(=O)NC(Cc1ccccc1)C(=O)N1CCN(C(=O)c2ccco2)CC1 (stereo unspecified),-1.9,2.6,/,0.6,-3.8,0.1
Nc1n[nH]c(N)c1N=Nc1ccccc1F,-2.0,38.0*,2.6,1.0,5.2,-1.3
COc1cccc(/C=N/Nc2ncnc3scc(-c4ccccc4)c23)c1O,2.2,32.3*,17.7,4.7,-11.3,28.7
COc1ccc(NC(=O)CSc2nc3c(cc2C#N)CN(C)CC3)cc1,/,0.0,4.6,3.5,-6.0,-1.1
CC(C)C1Oc2cc3oc(=O)ccc3cc2C1=O (stereo unspecified),0.4,16.0,-92.0,115.1*,25.2,-0.2
Cc1cc(=O)oc2c(C)c(OC(C)C(=O)NCC(O)c3ccccc3)ccc12 (stereo unspecified),-1.1,8.7,-1.3,19.9,5.7,-1.3
CCN1CCCC1CNC(=O)Cn1nc(C)n2c(cc3cc(F)ccc32)c1=O (stereo unspecified),5.7,7.7,24.1,12.7,7.1,-1.2
O=C(N/N=C/c1cccs1)c1ccc(NC(=O)c2ccccc2Cl)cc1,1.0,32.6*,3.5,-0.2,9.0,0.4
Cc1ccc(-c2c(C#N)c(N)n(-c3ccccc3)c(=O)c2C#N)cc1,-2.5,40.3*,6.9,4.5,4.9,-2.1
CCCC(=O)N1CCC1(C)C(=O)Nc1ccc(OC(F)F)cc1 (stereo unspecified),/,17.9,-11.2,0.1,/,/
O=C(C(=O)N(C1CCCCC1)C1CCCCC1)c1ccccc1,/,/,4.2,/,/,/
CCOc1cccc2sc(=NC(=O)c3ccco3)n(CC(=O)OC)c12,-0.7,80.5*,-12.7,9.0,13.1,0.3
COc1ccc(OC)c(-n2c(N)c(C(=O)NCC3CCCO3)c3nc4ccccc4nc32)c1 (stereo unspecified),2.1,3.4,4.1,4.5,26.7,8.8
Cc1ccc(/C(O)=C2/C(=O)C(=O)N(CCN3CCOCC3)C2c2cccnc2)cc1 (stereo unspecified),-1.8,33.0*,0.2,-1.4,0.9,-3.3
Cc1cc(O)c(Sc2ncn[nH]2)cc1NS(=O)(=O)c1ccc(Cl)cc1,/,16.0,-2.6,3.8,/,/
Cc1cc([N+](=O)[O-])nn1Cc1ccc(C(=O)N/N=C/c2ccc(O)cc2O)cc1,0.2,43.6*,10.9,-1.1,5.1,2.1
O=C(CCc1ccc(O)cc1)c1c(O)cc(O)cc1O[C@@H]1O[C@H](CO)[C@@H](O)[C@H](O)[C@H]1O,-3.2,33.3*,8.4,1.8,13.4,-2.4
O=C(O)CC1(CC(=O)Nc2ccc3ccccc3n2)CCCCC1,-0.8,-2.3,8.6,-0.5,2.5,0.0
O=C(O)CCn1cc(C2CC(c3ccccc3)=NN2c2ccccc2)c(-c2ccccc2)n1 (stereo unspecified),9.7,9.4,-36.7,+,2.0,-81.2
Cc1cccc(NC(=O)CNC(=O)COc2ccc(C(=O)c3ccc(F)cc3)cc2)c1C,-4.6,3.2,-0.8,1.2,7.3,-4.3
CC(C)(C)OC(=O)NCCc1ccccc1/C=C/S(=O)(=O)NCc1ccccc1,/,/,4.4,/,/,/
NC(=S)c1cc2ccc(O)cc2oc1=O,-4.9,16.2,-57.4,+,20.9,-152.3
O=C(NCc1cccnc1)/C(=C/c1ccc(-c2cccc(C(F)(F)F)c2)o1)NC(=O)c1ccccc1,-1.1,32.5*,21.3,2.0,16.7,1.8
COc1c(O)ccc(/C=N\NC(=O)c2ccc3c(c2)OCO3)c1[N+](=O)[O-],-5.4,32.6*,12.1,-1.6,2.3,0.0
SMILES,3CLpro inhibitor,GDH-TPI inh,CCHF vOTU inh,Mtb FBA inh,VHR inh abs,RecA splice inh
NC(=S)N/N=C/c1ccccc1OCc1cccc(Cl)c1,-1.0,41.2*,/,-0.8,29.7,-2.4
O=c1c(N=Nc2ccc(O)cc2)c(-c2ccccc2)[nH]n1-c1ccc([N+](=O)[O-])cc1,0.8,-13.4,12.7,-1.8,-2.0,1.6
CC(=O)c1ccc(OCc2cc(C(=O)N(C)Cc3ncc(C)[nH]3)no2)cc1,3.9,9.3,-6.2,3.3,22.6,-1.4
O=c1[nH]c(C2CCN(S(=O)(=O)c3ccc(S(=O)(=O)NC4CC4)cc3)CC2)nc2c1nnn2Cc1ccccc1,6.2,-1.1,8.2,-1.8,-17.1,-1.8
CC(C)c1[nH]nc2c1C(c1cccc(OC(=O)N3CCOCC3)c1)C(C#N)=C(N)O2 (stereo unspecified),-2.0,-0.8,-1.2,0.4,-2.0,44.8*
O=C(/C=C/c1cccc(Cl)c1)NCc1cccs1,3.4,-6.4,-2.8,0.0,6.8,-7.0
Cc1ccc(CNC(=O)C2CCN(S(=O)(=O)c3c(C)noc3/C=C/c3ccco3)CC2)cc1,2.9,36.5*,-2.0,-3.9,19.0,0.9
CC1OC(CCc2cccc(Cl)c2)Cc2[nH][nH]c(=O)c21 (stereo unspecified),/,/,3.7,/,/,/
COCc1nc(-c2ccc(-c3ccc(OC)cc3)nc2OC)no1,3.0,16.8,-96.5,+,-1.0,2.5
COC(=O)[C@]12CCCCC=C1N(Cc1ccccc1)C(=O)[C@H](CC(=O)NCc1ccccc1)C2,/,/,1.5,/,/,/
COc1cccc(C2C3=C(CCCC3=O)Nc3[nH]n(-c4ccccc4)c(=O)c32)c1 (stereo unspecified),3.7,21.3,-3.2,-0.2,36.4,0.2
O=C(O)Cc1ccc(C(=O)c2cccs2)s1,1.7,37.5*,14.0,-9.0,1.5,1.7
CCOC(=O)c1sc(NC(=O)CSc2nc(-c3ccco3)cc(C(F)(F)F)n2)c(C#N)c1C,-0.3,-1.6,2.8,0.1,2.4,-0.6
Cc1ccc2nc(N3CCN(c4cccc(C)c4C)CC3)c3nnnn3c2c1,3.0,0.3,-7.3,-0.5,-3.7,1.9
COc1ccc(-c2c(-c3cc(OC)cc(OC)c3)n(C)c3ccc(-c4ccc5[nH]ccc5c4)cc23)cc1,/,21.0,-11.8,134.2*,/,/
CCCNC(=O)c1c(N)n(Cc2ccco2)c2nc3ccccc3nc12,0.2,/,/,/,14.6,-497.6
COCCSc1nc2sc3c(c2c(=O)n1-c1ccccc1)CCN(C)C3,2.6,31.4*,/,13.5,-4.2,1.6
CCN(CC)S(=O)(=O)c1ccc(OC)c(NC(=O)OCc2ccccc2)c1,5.2,-12.0,-0.5,1.3,18.1,-2.0
Nc1cccc(C(=O)N/N=C/c2ccsc2)c1,5.4,2.5,-1.3,-1.4,2.3,0.5
CCCCNc1c(-c2cccc(SC(C)CC)c2)nc2ccc(Cl)cn12 (stereo unspecified),/,-3.6,-5.1,5.7,/,/
Cc1ccc(C(=O)N2CCC[C@@H]2C(=O)N2CCC[C@@H]2C(=O)NCc2ccccc2)cc1,/,/,-4.4,/,/,/
O=C(NCc1ccccc1)C(c1ccccc1)n1c(-c2ccccn2)nc2ccccc21 (stereo unspecified),/,/,17.1,/,/,/
CC(=O)Nc1ccc(NC(=O)CC2(CC(=O)N3CCOCC3)CCCC2)cc1,/,-11.3,2.0,2.4,/,/
CC1=C(O)C(=O)C(C2=C(O)C(=O)C(C)=C(O)C2=O)=C(O)C1=O,/,49.0*,4.2,4.3,/,/
CCc1[nH]nc2c1C(c1ccc(C)o1)C(C#N)=C(N)O2 (stereo unspecified),-1.7,11.4,-6.1,-3.0,24.5,49.2*
COc1ccc(-c2nc(C#N)c(N3CCCCC3)o2)cc1,4.6,6.4,-41.4,+,/,-3.0
